# Source: ChEMBL document CHEMBL1961873, “Compounds: GSK PKIS; Assays: Nanosyn kinase panel” (2012)
# Legend:
# [1] = target: Dual specificity protein kinase CLK3 (Homo sapiens) (UniProt P49761); details: at 1 µM;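 also: each value is the mean inhibition of CLK3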
# [2] = target: Dual specificity tyrosine-phosphorylation-regulated kinase 1A (Homo sapiens) (UniProt Q13627); details: at 0.1 µM
# [3] = target: Dual specificity tyrosine-phosphorylation-regulated kinase 1A (Homo sapiens) (UniProt Q13627); details: at 1 µM
# [4] = target: Dual specificity tyrosine-phosphorylation-regulated kinase 1B (Homo sapiens) (UniProt Q9Y463); details: at 0.1 µM
# [5] = target: Dual specificity tyrosine-phosphorylation-regulated kinase 1B (Homo sapiens) (UniProt Q9Y463); details: at 1 µM
# [6] = target: T1, Dual specificity tyrosine-phosphorylation-regulated kinase 2 (Homo sapiens) (UniProt Q92630); details: at 0.1 µM
# T1 sequence (whole entry): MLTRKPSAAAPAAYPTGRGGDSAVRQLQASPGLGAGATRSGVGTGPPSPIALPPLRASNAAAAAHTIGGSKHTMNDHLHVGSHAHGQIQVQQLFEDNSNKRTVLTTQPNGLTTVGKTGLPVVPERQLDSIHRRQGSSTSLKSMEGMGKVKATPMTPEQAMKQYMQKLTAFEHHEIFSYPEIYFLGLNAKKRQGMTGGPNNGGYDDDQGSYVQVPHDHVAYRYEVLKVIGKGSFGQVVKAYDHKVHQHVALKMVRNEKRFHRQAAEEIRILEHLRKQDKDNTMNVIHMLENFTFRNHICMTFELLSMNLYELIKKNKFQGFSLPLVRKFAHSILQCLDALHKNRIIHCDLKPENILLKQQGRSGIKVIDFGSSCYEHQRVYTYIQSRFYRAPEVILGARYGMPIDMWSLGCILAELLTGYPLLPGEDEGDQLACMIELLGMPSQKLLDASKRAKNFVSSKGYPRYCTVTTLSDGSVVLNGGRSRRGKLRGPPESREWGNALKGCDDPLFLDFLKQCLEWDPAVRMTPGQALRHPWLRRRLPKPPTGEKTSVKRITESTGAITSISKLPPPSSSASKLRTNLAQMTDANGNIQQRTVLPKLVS
# [7] = target: T1, Dual specificity tyrosine-phosphorylation-regulated kinase 2 (Homo sapiens); details: at 1 µM
# [8] = target: Glycogen synthase kinase-3 alpha (Homo sapiens) (UniProt P49840); details: at 0.1 µM
# [9] = target: Glycogen synthase kinase-3 alpha (Homo sapiens) (UniProt P49840); details: at 1 µM
# [10] = target: Glycogen synthase kinase-3 beta (Homo sapiens) (UniProt P49841); details: at 0.1 µM
# [11] = target: Glycogen synthase kinase-3 beta (Homo sapiens) (UniProt P49841); details: at 1 µM
# [12] = target: Homeodomain-interacting protein kinase 1 (Homo sapiens) (UniProt Q86Z02); details: at 0.1 µM
# [13] = target: Homeodomain-interacting protein kinase 1 (Homo sapiens) (UniProt Q86Z02); details: at 1 µM
# [14] = target: T2, Homeodomain-interacting protein kinase 4 (Homo sapiens) (UniProt Q8NE63); details: at 0.1 µM
# T2 sequence (whole entry): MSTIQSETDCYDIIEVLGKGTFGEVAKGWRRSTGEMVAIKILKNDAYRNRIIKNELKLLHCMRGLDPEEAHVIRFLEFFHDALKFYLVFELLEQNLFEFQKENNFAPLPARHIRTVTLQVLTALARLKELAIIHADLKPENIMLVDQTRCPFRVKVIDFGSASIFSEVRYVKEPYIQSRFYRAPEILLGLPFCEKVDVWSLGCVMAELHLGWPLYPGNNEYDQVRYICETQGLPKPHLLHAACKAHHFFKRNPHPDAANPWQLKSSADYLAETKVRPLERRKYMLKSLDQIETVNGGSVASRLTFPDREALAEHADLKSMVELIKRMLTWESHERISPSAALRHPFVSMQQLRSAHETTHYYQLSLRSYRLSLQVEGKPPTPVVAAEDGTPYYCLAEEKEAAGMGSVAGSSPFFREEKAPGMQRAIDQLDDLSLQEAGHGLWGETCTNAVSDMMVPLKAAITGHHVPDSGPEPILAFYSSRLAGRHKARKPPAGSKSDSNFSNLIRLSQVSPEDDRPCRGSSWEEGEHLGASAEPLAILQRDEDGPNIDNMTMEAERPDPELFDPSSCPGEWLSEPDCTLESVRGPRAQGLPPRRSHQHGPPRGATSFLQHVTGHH
# [15] = target: T2, Homeodomain-interacting protein kinase 4 (Homo sapiens); details: at 1 µM
# [16] = target: Mitogen-activated protein kinase 9 (Homo sapiens) (UniProt P45984); details: at 0.1 µM
# [17] = target: Mitogen-activated protein kinase 9 (Homo sapiens) (UniProt P45984); details: at 1 µM
# [18] = target: Mitogen-activated protein kinase 1 (Homo sapiens) (UniProt P28482); details: at 0.1 µM
# [19] = target: Mitogen-activated protein kinase 1 (Homo sapiens) (UniProt P28482); details: at 1 µM
# [20] = target: Mitogen-activated protein kinase 3 (Homo sapiens) (UniProt P27361); details: at 0.1 µM;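 also: each value is a mean inhibition figure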
# Sequence of Mitogen-activated protein kinase 3 (Homo sapiens) (P27361 whole entry): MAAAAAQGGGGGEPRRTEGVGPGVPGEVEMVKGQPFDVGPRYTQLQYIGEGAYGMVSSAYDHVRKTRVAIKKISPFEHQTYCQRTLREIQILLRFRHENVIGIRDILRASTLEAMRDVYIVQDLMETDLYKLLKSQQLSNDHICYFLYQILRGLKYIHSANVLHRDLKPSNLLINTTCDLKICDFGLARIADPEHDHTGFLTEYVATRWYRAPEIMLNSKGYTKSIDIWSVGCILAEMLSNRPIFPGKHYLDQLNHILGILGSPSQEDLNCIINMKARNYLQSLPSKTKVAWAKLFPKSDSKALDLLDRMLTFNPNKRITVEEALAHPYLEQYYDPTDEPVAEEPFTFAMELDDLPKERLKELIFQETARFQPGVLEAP
# Sequence of Homeodomain-interacting protein kinase 1 (Homo sapiens) (Q86Z02 whole entry, looked up): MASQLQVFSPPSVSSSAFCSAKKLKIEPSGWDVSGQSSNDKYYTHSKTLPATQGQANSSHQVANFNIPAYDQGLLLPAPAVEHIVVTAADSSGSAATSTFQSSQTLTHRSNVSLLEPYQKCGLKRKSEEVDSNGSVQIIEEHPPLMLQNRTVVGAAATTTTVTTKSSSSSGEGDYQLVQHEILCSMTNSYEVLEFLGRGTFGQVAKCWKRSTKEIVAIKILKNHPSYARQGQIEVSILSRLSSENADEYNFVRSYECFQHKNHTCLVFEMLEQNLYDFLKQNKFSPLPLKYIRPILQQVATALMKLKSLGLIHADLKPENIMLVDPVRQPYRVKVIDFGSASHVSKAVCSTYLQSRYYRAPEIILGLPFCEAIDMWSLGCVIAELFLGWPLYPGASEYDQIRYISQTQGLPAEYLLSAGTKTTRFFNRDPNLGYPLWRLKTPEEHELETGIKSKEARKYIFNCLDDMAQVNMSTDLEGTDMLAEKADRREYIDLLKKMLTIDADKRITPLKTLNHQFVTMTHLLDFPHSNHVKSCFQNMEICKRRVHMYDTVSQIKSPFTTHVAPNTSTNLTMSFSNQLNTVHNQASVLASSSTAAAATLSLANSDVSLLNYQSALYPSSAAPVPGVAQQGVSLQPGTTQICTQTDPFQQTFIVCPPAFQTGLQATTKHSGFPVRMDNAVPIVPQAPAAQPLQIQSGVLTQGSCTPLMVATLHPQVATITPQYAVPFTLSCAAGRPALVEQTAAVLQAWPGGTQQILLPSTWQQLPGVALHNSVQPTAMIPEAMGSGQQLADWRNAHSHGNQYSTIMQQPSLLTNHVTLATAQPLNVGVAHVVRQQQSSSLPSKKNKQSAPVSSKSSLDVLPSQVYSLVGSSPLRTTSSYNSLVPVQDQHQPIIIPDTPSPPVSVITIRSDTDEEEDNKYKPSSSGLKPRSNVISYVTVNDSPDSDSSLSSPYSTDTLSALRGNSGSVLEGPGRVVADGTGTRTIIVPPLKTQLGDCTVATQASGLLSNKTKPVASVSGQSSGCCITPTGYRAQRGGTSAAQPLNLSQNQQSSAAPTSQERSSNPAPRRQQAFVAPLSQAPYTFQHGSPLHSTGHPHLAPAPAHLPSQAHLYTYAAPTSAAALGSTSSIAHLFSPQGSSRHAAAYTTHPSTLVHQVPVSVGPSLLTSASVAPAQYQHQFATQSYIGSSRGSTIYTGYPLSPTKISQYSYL
# Sequence of Dual specificity protein kinase CLK3 (Homo sapiens) (P49761 whole entry, looked up): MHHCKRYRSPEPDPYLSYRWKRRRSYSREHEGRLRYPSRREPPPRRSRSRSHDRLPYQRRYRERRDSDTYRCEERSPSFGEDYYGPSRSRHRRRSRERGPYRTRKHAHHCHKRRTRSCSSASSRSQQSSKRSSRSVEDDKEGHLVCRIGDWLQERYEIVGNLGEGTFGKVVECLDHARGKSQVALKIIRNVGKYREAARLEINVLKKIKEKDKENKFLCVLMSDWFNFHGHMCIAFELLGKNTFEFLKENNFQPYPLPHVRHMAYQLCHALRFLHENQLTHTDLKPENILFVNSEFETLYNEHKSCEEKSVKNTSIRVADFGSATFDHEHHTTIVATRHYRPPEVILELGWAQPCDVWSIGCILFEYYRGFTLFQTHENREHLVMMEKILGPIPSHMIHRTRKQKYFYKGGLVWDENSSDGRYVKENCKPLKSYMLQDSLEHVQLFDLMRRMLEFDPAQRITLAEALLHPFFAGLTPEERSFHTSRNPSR
# Sequence of Glycogen synthase kinase-3 alpha (Homo sapiens) (P49840 2-483 limits assumed): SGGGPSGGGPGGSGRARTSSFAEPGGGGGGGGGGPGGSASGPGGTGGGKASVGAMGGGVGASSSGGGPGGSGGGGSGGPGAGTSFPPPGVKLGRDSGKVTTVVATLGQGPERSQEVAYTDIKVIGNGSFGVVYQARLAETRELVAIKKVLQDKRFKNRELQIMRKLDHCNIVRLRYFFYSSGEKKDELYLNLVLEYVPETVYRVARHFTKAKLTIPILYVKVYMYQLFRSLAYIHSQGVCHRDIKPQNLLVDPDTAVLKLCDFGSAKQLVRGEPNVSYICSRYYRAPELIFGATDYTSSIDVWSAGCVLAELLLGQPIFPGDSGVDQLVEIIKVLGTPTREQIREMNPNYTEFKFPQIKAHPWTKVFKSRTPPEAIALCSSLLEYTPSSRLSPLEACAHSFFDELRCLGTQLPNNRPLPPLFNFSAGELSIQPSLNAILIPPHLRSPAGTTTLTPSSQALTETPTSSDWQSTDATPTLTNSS
# Sequence of Dual specificity tyrosine-phosphorylation-regulated kinase 1B (Homo sapiens) (Q9Y463 whole entry, looked up): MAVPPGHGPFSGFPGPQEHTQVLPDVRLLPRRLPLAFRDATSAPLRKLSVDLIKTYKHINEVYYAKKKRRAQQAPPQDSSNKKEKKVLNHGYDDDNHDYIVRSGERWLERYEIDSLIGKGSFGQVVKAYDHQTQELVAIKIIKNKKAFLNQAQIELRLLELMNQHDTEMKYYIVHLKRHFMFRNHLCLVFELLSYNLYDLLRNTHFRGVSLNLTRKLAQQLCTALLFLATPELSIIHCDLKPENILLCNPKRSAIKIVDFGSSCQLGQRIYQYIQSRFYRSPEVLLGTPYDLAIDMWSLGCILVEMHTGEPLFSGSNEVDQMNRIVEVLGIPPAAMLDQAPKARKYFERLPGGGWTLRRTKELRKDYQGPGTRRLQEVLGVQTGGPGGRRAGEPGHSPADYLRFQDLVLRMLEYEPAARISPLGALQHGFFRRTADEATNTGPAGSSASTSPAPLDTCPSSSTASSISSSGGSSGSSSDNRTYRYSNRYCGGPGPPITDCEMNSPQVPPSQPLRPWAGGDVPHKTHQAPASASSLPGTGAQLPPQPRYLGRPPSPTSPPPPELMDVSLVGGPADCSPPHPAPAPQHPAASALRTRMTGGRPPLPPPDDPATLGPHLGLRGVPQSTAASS
# Sequence of Mitogen-activated protein kinase 1 (Homo sapiens) (P28482 whole entry): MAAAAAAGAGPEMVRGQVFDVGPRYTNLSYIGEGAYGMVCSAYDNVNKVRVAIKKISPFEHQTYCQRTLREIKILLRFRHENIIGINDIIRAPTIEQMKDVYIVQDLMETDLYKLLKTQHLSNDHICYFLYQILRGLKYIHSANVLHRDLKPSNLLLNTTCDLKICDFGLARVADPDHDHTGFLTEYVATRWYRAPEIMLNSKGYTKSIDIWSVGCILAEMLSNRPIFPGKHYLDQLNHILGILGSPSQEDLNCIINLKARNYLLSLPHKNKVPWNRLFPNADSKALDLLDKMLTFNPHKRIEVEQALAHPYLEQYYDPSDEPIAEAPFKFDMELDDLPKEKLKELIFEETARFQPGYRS
# Sequence of Glycogen synthase kinase-3 beta (Homo sapiens) (P49841 whole entry, looked up): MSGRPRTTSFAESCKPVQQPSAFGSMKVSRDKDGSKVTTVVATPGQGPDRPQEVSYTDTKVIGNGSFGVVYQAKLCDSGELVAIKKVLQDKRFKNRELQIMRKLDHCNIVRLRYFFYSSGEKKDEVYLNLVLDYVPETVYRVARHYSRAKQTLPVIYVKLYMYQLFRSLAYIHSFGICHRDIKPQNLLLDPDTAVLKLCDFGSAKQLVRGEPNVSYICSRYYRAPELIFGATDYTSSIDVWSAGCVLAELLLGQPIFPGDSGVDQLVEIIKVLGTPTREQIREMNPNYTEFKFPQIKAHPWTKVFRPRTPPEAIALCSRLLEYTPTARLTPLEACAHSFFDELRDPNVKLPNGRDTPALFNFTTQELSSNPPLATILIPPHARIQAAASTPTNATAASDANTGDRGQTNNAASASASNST
# Sequence of Mitogen-activated protein kinase 9 (Homo sapiens) (P45984 whole entry, looked up): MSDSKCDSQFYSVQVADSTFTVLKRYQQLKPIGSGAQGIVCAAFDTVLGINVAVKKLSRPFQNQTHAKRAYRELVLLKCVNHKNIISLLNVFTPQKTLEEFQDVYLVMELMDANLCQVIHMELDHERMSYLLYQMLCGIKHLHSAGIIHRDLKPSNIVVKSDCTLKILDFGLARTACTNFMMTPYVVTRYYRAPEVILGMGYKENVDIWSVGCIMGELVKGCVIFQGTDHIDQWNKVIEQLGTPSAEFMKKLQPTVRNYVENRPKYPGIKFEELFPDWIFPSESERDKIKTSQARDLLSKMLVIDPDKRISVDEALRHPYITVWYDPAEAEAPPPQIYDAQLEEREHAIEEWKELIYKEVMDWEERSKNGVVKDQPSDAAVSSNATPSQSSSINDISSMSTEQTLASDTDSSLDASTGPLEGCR
SMILES,inhibition [1],inhibition [2],inhibition [3],inhibition [4],inhibition [5],inhibition [6],inhibition [7],inhibition [8],inhibition [9],inhibition [10],inhibition [11],inhibition [12],inhibition [13],inhibition [14],inhibition [15],inhibition [16],inhibition [17],inhibition [18],inhibition [19],inhibition [20]
CCS(=O)(=O)c1ccc(OC)c(Nc2nccc(N(C)c3ccc4c(C)n[nH]c4c3)n2)c1,2.41%,2.89%,3.45%,-0.67%,-0.22%,2.84%,2.34%,2.43%,3.41%,1.45%,1.7%,-2.02%,1.03%,0.52%,1.15%,3.79%,2.08%,5.51%,5.64%,4.15%
CCS(=O)(=O)c1ccc(OC)c(Nc2ncc(-c3cccc(OC)c3)o2)c1,13.2%,8.22%,41.4%,6.86%,37.7%,3.86%,18.4%,1.96%,9.4%,2.23%,11.2%,7.9%,48.3%,19.5%,65.7%,3.19%,6.62%,1.59%,1.18%,-0.18%
FC(F)(F)c1ccc(-c2nn3ncccc3c2-c2ccnc(Nc3ccc4c(c3)OCCO4)n2)cc1,5.27%,5.25%,6.32%,4.87%,5.88%,-0.81%,0.53%,6.66%,6.68%,7.6%,9.99%,9.14%,7.72%,9.55%,11.2%,3%,32.6%,1.76%,-1.13%,3.25%
Cc1nc(-c2ccccc2)n2nc(NCCCN3CCOCC3)ncc12,1.74%,1.71%,19%,1.12%,7.26%,1.55%,5.9%,5.02%,13.1%,4.78%,18.5%,0.72%,13.3%,1.88%,14.4%,1.8%,5.36%,3.31%,6.13%,4.27%
NS(=O)(=O)c1cccc(Nc2cc(-c3ccc(F)cc3)n[nH]2)c1,2.68%,-0.01%,4.42%,-1.06%,2.79%,1.93%,4.01%,3.57%,7.78%,2.84%,9.59%,2.17%,7.35%,1.27%,6.82%,1.28%,4.86%,4.24%,3.83%,4.14%
Nc1nccc(-c2c(-c3ccc(F)cc3)ncn2CCCN2CCOCC2)n1,1.24%,2.64%,3.19%,0.74%,0.15%,3.1%,4.1%,1.73%,4.53%,0.93%,4.68%,0.97%,-1.48%,0.18%,-0.66%,4.45%,15.8%,6.64%,4.64%,3.65%
CN(C)c1cc2c(Nc3ccc4c(cnn4Cc4ccccc4)c3)ncnc2cn1,1.41%,2.17%,6.83%,1.02%,3.5%,2.42%,2.63%,1.84%,5.95%,1.16%,4.25%,-0.5%,2.06%,0.72%,0.89%,2.84%,2.39%,1.31%,3.41%,0.27%
